The test in a line: S. aureus quorum sensing inhibitors, primary screen, RNAIII-GFP reporter, flow cytometry (AID 527).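 Further: 0% = AIP-stimulated control and 100% = unstimulated bacteria without AIP.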 The conditions noted are these: S. aureus RN6390 RNAIII-GFP reporter, AIP-induced, flow cytometry 3 h, at 2 µM, stronger effect = higher value. For orientation: Flow cytometry measures light scatter and fluorescence of single cells or particles in a stream.
Where [1] appears, read: measured here: inhibition of GFP MFI.

Among all 24,000 compounds or so, about 65 (0.3%) were called active.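 How the source made its calls: active means share of bacteria positive for the green fluorescent reporter and its mean brightness both inhibited by 50% or more; inactive means the rest, inconclusive results apart.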 For the sample, actives were picked, then their nearest neighbours and some compounds at random.

Regarding `Cc1nc2ccc(S(=O)(=O)NC(C(=O)N3CCCCCC3)C(C)C)cc2s1` (stereo not drawn), the inhibition (commonly the drop in the measured response relative to a control, in per cent) is 0.8% (inactive). In addition, the inhibition under setting [1] was -1%.
The like results for `COc1ccc(C2CC(c3ccc(C)cc3)Nc3ncnn32)cc1` (stereo not drawn) were, in that order, -0.4% (inactive) and 12.6%.
The like results for `COc1ccccc1N1CCN(c2nc3ccccc3n3nnnc23)CC1` were, in that order, -2.2% (inactive) and -4.7%.
In the same order, the values of `COC(=O)Cn1c(=NC(=O)CSCC(=O)Nc2cc(C)on2)sc2ccccc21` are 0.4% (inactive) and 4.6%.
With `CCOc1ccc(NC(=O)CC2NCCNC2=O)cc1` (stereo not drawn), the inhibition was 0.5% (inactive). Besides, the inhibition under setting [1] stood at 16.7%.
Turning to `COc1ccc(C(=O)NCc2cn3ccccc3n2)cc1`, the inhibition is -9.5% (inactive). Under setting [1], the inhibition was -17.4%.
The like results for `COC(=O)c1ccc(CN(c2ccccc2OC)S(=O)(=O)c2cccs2)o1` were, in that order, -0.8% (inactive) and -15.8%.
Turning to `CCOC(=O)CSC1=C(C#N)C(c2sccc2C)CC(=O)N1` (stereo not drawn), the inhibition is -0.9% (inactive). The inhibition under setting [1] is -28.9%.
Turning to `CCOC(=O)CSc1nnc(NC(=O)c2cccc(S(=O)(=O)N3CCCCC3)c2)s1`, the inhibition was -0.3% (inactive). Further, under setting [1], the inhibition is 13%.
The like results for `CCOc1ccc(Cn2nnc(C(=O)Nc3ccc(OC)cc3OC)c2N)cc1` were, in that order, -0.3% (inactive) and -4.3%.
`CCOc1ccc(NCCC(=O)c2ccc3c(c2)OCO3)cc1`: the inhibition was -0.1% (inactive). For the same molecule, the inhibition under setting [1] turned out to be 10.4%.
The like results for `COc1ccc(S(=O)(=O)Nc2ccc(S(=O)(=O)N3CCCCC3)cc2)cc1OC` were, in that order, -3.8% (inactive) and -10.7%.
Consider `CCCCC(=O)Nc1cc(C)c2c(=O)oc3ccccc3c2n1`, for which the inhibition was 43.3% (inactive). In addition, the inhibition under setting [1] was determined as 69.9%.
The like results for `Cc1cccc(N2CCN(Cc3c(C)n(C)n(-c4ccccc4)c3=O)CC2)c1C` were, in that order, -0.1% (inactive) and -1.8%.
In the same order, the values of `COc1ccccc1C(=O)N1CCN=C1SCc1cccnc1` are -1.3% (inactive) and -5.4%.
In the same order, the values of `O=C(Cn1nc(Cc2cccnc2)c2ccccc2c1=O)NCC1COc2ccccc2O1` (stereo not drawn) are 5.9% (inactive) and 12.1%.
For the molecule `CSc1cccc(NC(=O)C2CCCN2S(=O)(=O)c2ccc3c(c2)CCC(=O)N3)c1` (stereo not drawn), the inhibition was 8.9% (inactive). Also, the inhibition under setting [1] was 21%.
The like results for `O=C(CN1CCN(C(=O)c2ccco2)CC1)Nc1ccc2c(c1)OCO2` were, in that order, 0.1% (inactive) and 18.6%.
With `CC(C)OCCCNC(=O)CNC(=O)c1cccs1`, the inhibition was -1.5% (inactive). In addition, the inhibition under setting [1] is -15.3%.
In the same order, the values of `CC(C)CCNC(=O)CCNS(=O)(=O)c1ccc(Cl)cc1` are 2.3% (inactive) and 8%.
The like results for `O=C(CCS(=O)(=O)Cc1ccccc1F)NCCCN1CCCCC1` were, in that order, -1.8% (inactive) and -2.4%.
As to `COc1ccc(-n2ncc3c(N4CCCc5ccccc54)ncnc32)cc1`, the inhibition is -3.1% (inactive). The inhibition under setting [1] is -2.2%.
With `CCCCC(CC)C(=O)Nc1ccc(Cl)cn1` (stereo not drawn), the inhibition is 0.6% (inactive). For the same molecule, the inhibition under setting [1] came to 18.7%.
For the molecule `COc1ccc(C2/C(=C(/O)c3ccc(OC(C)C)cc3)C(=O)C(=O)N2CCCN2CCOCC2)cc1` (stereo not drawn), the inhibition was 7.5% (inactive). Further, the inhibition under setting [1] was 17.8%.
With `CC(=O)C1C(c2cccc(Oc3ccccc3)c2)NC(=O)NC1(O)C(F)(F)F` (stereo not drawn), the inhibition was 18.4% (inactive). Moreover, under setting [1], the inhibition worked out at 32%.
As to `Cc1noc(COc2ccccc2OCC(O)CNC(C)(C)C)n1` (stereo not drawn), the inhibition was -0.1% (inactive). Besides, under setting [1], the inhibition was determined as 0.9%.
In the same order, the values of `COc1c(F)c(F)c(C(=O)O)c(Nc2ccccc2C)c1F` are -1.7% (inactive) and -14%.
On to `COc1cccc(OCC(O)CN2CCN(CCO)CC2)c1` (stereo not drawn), for which the inhibition is -2% (inactive). In addition, the inhibition under setting [1] was -8.9%.
The like results for `COc1ccccc1N1CCN(C(=O)c2cc(-c3ccc(Cl)c(Cl)c3)on2)CC1` were, in that order, 0.6% (inactive) and 12%.
In the same order, the values of `COc1ccc(C2OC(=O)CC2C(=O)NC(C)C)cc1` (stereo not drawn) are -1% (inactive) and -15.8%.
The like results for `COc1cc2cc(CN(CCN3CCCC3)C(=O)Nc3ccccc3Cl)c(=O)[nH]c2cc1OC` were, in that order, -3.5% (inactive) and -20.1%.
`COc1cccc(-c2nnc(NC(=O)c3ccc(S(=O)(=O)N(CC(C)C)CC(C)C)cc3)o2)c1`: the inhibition was 14.3% (inactive). In addition, under setting [1], the inhibition is 15.6%.
In the same order, the values of `COc1cccc(N2CCN(C3CC(=O)N(c4ccc(Cl)cc4)C3=O)CC2)c1` (stereo not drawn) are -2.7% (inactive) and -50.4%.
As for `COCCCNC(=O)c1ccc2c(c1)ncn2-c1ccccc1OC`, the inhibition was -3.4% (inactive). For the same molecule, the inhibition under setting [1] is -5.1%.
The like results for `Cc1nn(-c2ccccc2)c2c1C(=O)NC(=O)C(C)(C)C2` were, in that order, 4.5% (inactive) and 27.5%.
Regarding `CC(C)(C)n1nc2c(c1NC(=O)c1ccc(S(=O)(=O)N3CCCC3)cc1)CS(=O)C2` (stereo not drawn), the inhibition is -6.3% (inactive). In addition, the inhibition under setting [1] is -9.9%.
On to `CNC(=O)NCCN1CCCC1=O`, for which the inhibition is 7.2% (inactive). The inhibition under setting [1] is 22.5%.
The like results for `CCOC(=O)N1CCN(CC(=O)c2c(C)[nH]c3ccccc23)CC1` were, in that order, -0.6% (inactive) and 7.3%.
The like results for `Cc1cccc(C2c3c(n(C)c(=O)n(C)c3=O)N=C3c4ccccc4C(=O)C32)c1` (stereo not drawn) were, in that order, 1.5% (inactive) and 20.3%.
The like results for `CCc1ccc(N2CC(C(=O)NC3=NCCS3)CC2=O)cc1` (stereo not drawn) were, in that order, -0.9% (inactive) and -2.9%.
As for `CCOC(=O)N1CCC(NC(=O)c2ccc3nc(N4CCOCC4)sc3c2)CC1`, the inhibition was -5.4% (inactive). In addition, the inhibition under setting [1] was -36.9%.
As for `CCOC(=O)c1cn(CC(=O)Nc2ccc(C(C)C)cc2)nn1`, the inhibition is 2.3% (inactive). Also, under setting [1], the inhibition was 13.3%.
In the same order, the values of `O=C(O)C1C2C=CC(C2)C1C(=O)N1CCN(CCO)CC1` (stereo not drawn) are -0.3% (inactive) and -23.2%.
The like results for `CSC1=NCCN1C(=O)c1ccc(S(=O)(=O)N2CCOCC2)cc1` were, in that order, -5.9% (inactive) and -16.9%.
The like results for `CCCS(=O)(=O)N1CCCC(C(=O)N2CCN(c3ccccc3)CC2)C1` (stereo not drawn) were, in that order, -1% (inactive) and -6.2%.
Consider `Cc1cccc(CC(=O)Nc2c3c(nn2-c2cccc(Cl)c2)CS(=O)C3)c1` (stereo not drawn), for which the inhibition is 1.2% (inactive). Moreover, under setting [1], the inhibition stood at 3.3%.
With `O=C(CN1C(=O)CCS(=O)(=O)c2ccccc21)NCc1ccc(F)cc1`, the inhibition is -1.6% (inactive). Also, the inhibition under setting [1] came to -8.2%.
As to `O=C(CN1C(=O)CSc2ncccc21)N1CCOCC1`, the inhibition is -5.1% (inactive). Moreover, the inhibition under setting [1] was -14.2%.
The like results for `COc1ccc(CC(=O)Nc2ccc(-c3nnc(-c4ccc(C)cc4)o3)cc2)cc1` were, in that order, 7.6% (inactive) and 35.1%.
For `CCOC(=O)c1ccc(Nc2cc(C)nc3nc(C)nn23)cc1`, the inhibition is -5.5% (inactive). In addition, the inhibition under setting [1] is -32.8%.
With `Cc1nc(NC(=O)CCC(=O)O)sc1C(=O)N(C)C`, the inhibition is -4.1% (inactive). The inhibition under setting [1] was -15.4%.
For the molecule `O=S1(=O)CC(NCc2ccccc2)C(Nc2ccc(Cl)cc2)C1` (stereo not drawn), the inhibition is -7% (inactive). The inhibition under setting [1] is -45.9%.
Take `CC1CCC(NS(=O)(=O)c2ccc3c(c2)n(C)c(=O)c(=O)n3C)CC1` (stereo not drawn): the inhibition is -0.4% (inactive). Also, the inhibition under setting [1] was 12.3%.
The like results for `CCN(c1ccc2c(c1)OCO2)S(=O)(=O)c1cc(Br)cc2c1N(C(=O)C1CC1)CC2` were, in that order, -0.3% (inactive) and 5.6%.

Values taken from PubChem BioAssay AID527 (NMMLSC, 2006).
